# Laboratory results from PubChem BioAssay AID651965 (National Center for Advancing Translational Sciences (NCATS), 2013).
# Screen size: about 340,000 compounds; about 6,400 (1.9%) were called active. Roughly 4% stayed inconclusive and do not appear here. The entries come from a sample that favours actives as a whole. Unmarked numbers belong to inactive results. Calls follow the shape of the dose curve; as a rule, active = well fitted falling curve with a large enough effect; inconclusive = small, poorly fitted or top-dose-only effect; inactive = no such curve, though single readings can be large or run the other way.
# Molecular target: ATP-dependent Clp protease proteolytic subunit (Bacillus subtilis (strain 168)) (UniProt P80244)
# Test: qHTS Assay for Activators of ClpP; also: the source files actives as falling curves though it sought activators and does not explain the sign; nearly all actives have a fitted effect of over 65% in size
# Conditions: purified B. subtilis ClpP, FRET peptide cleavage, 20 min; series mostly up to 57.5 µM; activity change, negative = active: at the top concentration
# Outline: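 Purified B. subtilis ClpP, 10 microg/mL final in Tris/HCl pH8 with KCl, BSA, glycerol and Tween-20, cleaved an Abz/nitrotyrosine-quenched decapeptide. Fluorescence (ex 320, em 430) was read at 0 and 20 min at room temperature. Delta was normalized to 5.8 microM ADEP and DMSO/no-enzyme controls.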
# Potency is read from the fitted curve at half-maximal effect.
Structure (SMILES),"activity change, negative = active [%]",Potency
COc1cccc(NC(=S)N(Cc2ccc(C)cc2)Cc2ccccn2)c1,,28.2 µM (active)
CCc1nc2ccc(C(=O)N3CCN(c4cc(Cl)ccc4C)CC3)cc2nc1CC,-26.7,
COc1ccc(C2=Nc3ccccc3NC(=O)C2N(C(=O)c2cc3ccccc3[nH]2)c2ccccc2)cc1 (stereo not drawn),-17.4,
CN(CCO)C(=O)c1nc[nH]c1C(=O)N(C)Cc1ccccc1,2.81,
CCc1nc2c(OCCOc3ccc(F)cc3)cccn2c1N(C)C(=O)c1ccccc1F,0.272,
CCc1cc(=O)oc2cc(C)cc(OCC(=O)N3CCC[C@@H]3C(=O)O)c12,4.5,
O=C(NCCc1ccccc1)c1cnc2sc(N3CCCC3)nn2c1=O,23.7,
CCCS(=O)(=O)Nc1cccc(-c2cn3ccsc3n2)c1,-4.02,
COC(=O)Cc1c(C)c2ccc(OCC(=O)NCc3ccc4c(c3)OCO4)cc2oc1=O,,31.6 µM (active)
Cc1noc(C)c1-c1ccc(C(=O)NCc2ccncc2)c2occc12,4.3,
COc1ccc2c(c1)C(=O)Nc1cc(Cl)ccc1N2,,28.2 µM (active)
N#Cc1ccc(C(C(=O)NCc2ccccc2)n2c(=O)c(-c3ccco3)nc3ccccc32)cc1 (stereo not drawn),3.44,
O=C(NCC(c1cccs1)N1CCOCC1)c1cc(-c2ccccn2)nc2ccccc12 (stereo not drawn),-5.18,
CCOc1n[nH]c(-c2ccccc2)n1,-0.612,
O=C(OCC(=O)N1CCN(C(=O)c2ccco2)CC1)c1c(Cl)cccc1Cl,,31.6 µM (active)
CCCCCNC(=O)C1C(=O)Nc2ccccc2C(=O)N1C(C)(C)C (stereo not drawn),-9.04,
CC(C)(C)c1cc(=O)n2c(nc3ccccc32)[nH]1,,15.8 µM (active)
C=C(C)CSc1nc(N)c2c3c(sc2n1)CCC3,,12.6 µM (active)
Cc1cc2cc3n(c2nn1)N=C(Cl)CC3,4.2,
Cc1nc(SCC(=O)NC2CCCCC2C)c(C#N)c(C)c1C (stereo not drawn),-2.83,
Cc1c(-c2cccc(NC(=O)C(C)(C)C)c2)nc2ncccn12,4.79,

Structure (SMILES),"activity change, negative = active [%]",Potency
CCCNC(=O)C1(C)CCN(C(=O)c2ccccc2OC(F)(F)F)C1 (stereo not drawn),2.38,
c1ccc(Cn2nnc3c(N4CCCCC4)ncnc32)cc1,0.615,
O=C(COc1ccc2c3c(c(=O)oc2c1)CCCC3)NCC(O)c1ccccc1 (stereo not drawn),3.98,
COCCNc1ncnc2c1c(-c1ccccc1)cn2-c1ccc(C)c(Cl)c1,-8.2,
O=C(CSCc1cccs1)N1CCCC1,0.795,
O=C(CC(CC(=O)c1ccccc1)c1ccco1)c1ccccc1,-1.2,
COc1ccc(Nc2cc(C(=O)NCCCN(C)c3ccccc3)c3ccccc3n2)c(OC)c1,-0.556,
COc1cccc(N(CC(=O)Nc2cccc(F)c2)S(C)(=O)=O)c1,-0.426,
Cc1ccccc1S(=O)(=O)NC(=O)C1(C)CCN1C(=O)Cc1ccc(Cl)cc1Cl (stereo not drawn),-3.3,
O=C(CSc1nnc(-c2ccoc2)o1)N1CCOCC1,-2.09,
COc1ccc(C(O)C(O)(C(=O)OC(C)C)c2ccc(C)cc2)cc1 (stereo not drawn),-0.377,
CCCCOc1ccc(NC(=O)c2cc3c(n(-c4ccc(Cl)cc4)c2=O)CCCC3=O)cc1,0.294,
CCCCN(CCCNC(=O)c1cc(Nc2ccccc2OC)nc2ccccc12)c1ccccc1,,17.8 µM (active)
Cc1cc[n+](C2CCCCC2)cc1,-7.91,
Cc1cc(=O)c2ccc(NC(=O)c3ccccc3)cc2[nH]1,-3.5,
CN(C)Cc1ccc(F)cc1Sc1cc(Cl)ccc1Cl,,12.6 µM (active)
CCCc1cc(=O)oc2c(C)c(OCC(=O)Nc3ccccn3)ccc12,4,
COc1cccc(C(O)c2ncc(-c3ccc4ccccc4c3)[nH]2)c1 (stereo not drawn),5.1,
Cc1ccc(-c2nn(-c3ccccc3)cc2CN(Cc2ccccc2)C(=O)CCC(=O)O)o1,,22.4 µM (active)
Cc1cc(-c2ccccc2)n2nc(-c3ccccc3)cc2n1,-12,
CCOC(=O)[C@]12CCCC=C1N(CCC1=CCCCC1)C(=O)[C@H](CC(=O)NCCCOC)C2,1.11,

Structure (SMILES),"activity change, negative = active [%]",Potency
Cc1c(NC(=O)C(C)(C)C)cccc1-c1nc2ccccc2s1,-1.86,
Nc1ncnc2c1ncn2[C@@H]1O[C@H](CNC(=O)[C@H](N)Cc2cccnc2)[C@@H](O)[C@H]1O,-0.917,
CC(C)C(=O)Nc1ccc2oc(=O)ccc2c1,,35.5 µM (active)
O=[N+]([O-])c1cccc2ncccc12,-1.58,
COc1ccc(CC(N)c2csc(NC(=O)NC(c3ccccc3)c3ccccc3)n2)cc1 (stereo not drawn),-2.62,
COc1cccc(CNC(=O)c2cccnc2Sc2ccc(Cl)cc2)c1,0.0811,
CCCCC[C@@H]1C=C(C(=O)OCC)[C@H](c2ccccc2)N1S(=O)(=O)c1ccc(C)cc1,-13.2,
Cc1c(C(=O)OCC(=O)N(CCC#N)c2ccccc2)oc2c1ccc1ccccc12,,25.1 µM (active)
Cc1nc2ccccc2nc1CC(O)(c1ccccc1)c1ccccc1,1.05,
CCCCCCCNc1ccc(/C=C/c2ccnc3ccccc23)cc1,-0.676,
COC(=O)Cc1cc(=O)oc2c(C)c(O)ccc12,,15.8 µM (active)
O=c1[nH][nH]c2c1[C@H](c1ccc(Cl)cc1)O[C@H](CCc1ccccc1)C2,-0.921,
N#CCCN(C(=O)Nc1ccc(Cl)c(Cl)c1)C1CCCCC1,,inactive
CC(=O)OCC(C)n1c(=O)c2ccccc2n1C(C)=O (stereo not drawn),7.13,
O=[N+]([O-])c1cc(C(F)(F)F)ccc1NN=C1CCCC1,,31.6 µM (active)
CCCc1c(-c2ccccc2F)ncn1Cc1ccccc1OC,-0.97,
CCOC(=O)C1(C(F)(F)F)N=C(N(C)C)OC(N(C)C)=N1,,15.8 µM (active)
O=C(c1ccccc1)N1CCN(c2cc(-c3ccccc3)nc3cc(-c4cccc(Cl)c4)nn23)CC1,-45.3,
COc1ccc(-c2cc(NC=O)c3ncc(-c4ccccc4)n3c2)cc1OC,-27.2,
Cc1ccc(NC(=S)N(CCN(C)C)Cc2cccs2)cc1C,0.917,
CC1CCCC(C)N1C(=O)COC(=O)c1ccccc1C(=O)c1ccccc1 (stereo not drawn),-4.22,
